In PubChem BioAssay (Tox21):
Inconclusive results are not listed. A call without a number means that no potency is given here. Active and inactive are the calls of the source. Calls follow the shape of the dose curve; as a rule, active = well fitted activation curve with a large enough effect in the signal ratio in the repeat runs (not every such curve was filed as active); inconclusive = weak or mixed curves, or effect the other way; inactive = flat fitted curve, though single readings scatter; the % refers to the signal ratio.

molecular target: Estrogen receptor beta (Homo sapiens) (UniProt Q92731); experiment: qHTS assay to identify small molecule agonists of the estrogen receptor beta (ER-beta) signaling pathway (AID 1259377); conditions: ER-beta-UAS-bla HEK293T, beta-lactamase FRET ratio, 16 h; series mostly up to 92.4 µM
Sequence (Q92731 whole entry, looked up): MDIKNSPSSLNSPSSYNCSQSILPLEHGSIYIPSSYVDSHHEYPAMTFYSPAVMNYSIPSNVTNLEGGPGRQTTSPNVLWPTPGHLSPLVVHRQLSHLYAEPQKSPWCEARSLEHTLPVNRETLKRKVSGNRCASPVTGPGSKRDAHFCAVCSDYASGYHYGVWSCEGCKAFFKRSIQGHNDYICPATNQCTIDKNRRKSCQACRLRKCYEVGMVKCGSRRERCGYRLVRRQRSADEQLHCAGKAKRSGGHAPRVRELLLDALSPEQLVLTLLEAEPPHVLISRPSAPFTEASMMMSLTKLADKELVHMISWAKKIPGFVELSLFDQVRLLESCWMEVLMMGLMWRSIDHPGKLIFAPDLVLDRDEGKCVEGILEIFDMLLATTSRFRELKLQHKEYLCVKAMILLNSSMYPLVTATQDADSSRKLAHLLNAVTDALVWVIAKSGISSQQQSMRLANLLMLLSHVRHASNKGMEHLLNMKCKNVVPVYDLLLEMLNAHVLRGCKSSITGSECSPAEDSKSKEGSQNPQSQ
Description: U.S. Tox21 Program National Center for Advancing Translational Sciences [NCATS] NIH Chemical Genomics Center [NCGC] U.S. Environmental Protection Agency [EPA] National Institutes of Environmental Health Sciences [NIEHS] National Toxicology Program [NTP] U.S. Food and Drug Administration [FDA] Tox21 Assay Overview: Estrogen receptor (ER), a nuclear hormone receptor, plays an important role in development, metabolic homeostasis and reproduction. Two subtypes of ER, ER-alpha and ER-beta, have similar expression patterns with some uniqueness in both types. Endocrine disrupting chemicals (EDCs) and their interactions with steroid hormone receptors like ER causes disruption of normal endocrine function. To identify the compounds that activate ER signaling, an ER beta-UAS-bla GripTite cell line (Life technologies, Madison, WI, USA) containing a beta-lactamase reporter gene under the control of an Upstream Activator Sequence (UAS) was used to screen Tox21 10K compound library.
Tox21 Assay Protocol Summary: ER-beta-UAS-bla HEK293T cells were dispensed at 2,000 cells/5 uL of assay medium containing 2% charcoal stripped FBS per well into black wall/clear-bottom 1536-well plates using a Multidrop Combi (ThermoFisher Scientific, Waltham, MA) dispenser. After the assay plates were incubated at a 37C and 5% CO2 for 6 hr, 23 nL of compounds dissolved in DMSO, positive controls or DMSO only was transferred to the assay plate by a Pintool station (Kalypsys, San Diego, CA). The plates were incubated at 37C and 5% CO2 for 16 hr. Then 1 uL of LiveBLAzerTM B/G FRET substrate was added using a BioRAPTR FRD (Flying Reagent Dispenser, Aurora Discovery, San Diego, CA). After the plates were incubated at room temperature for 2 hours, fluorescence intensity was measured by an Envision plate reader (PerkinElmer, Shelton, CT).

SMILES | Potency | activation
O=C(N[C@@H](Cc1ccccc1)[C@@H](O)C(=O)N1C[C@@H](O)[C@@H](O)C1)c1cc2cc(Cl)ccc2[nH]1 | inactive | 
O=C(O)c1ccc2cc(O)ccc2c1 | inactive | 
Cc1c(N=C=O)cccc1N=C=O | inactive | 
O=[N+]([O-])c1ccccc1CCO | inactive | 
CCCCCCCCC(=O)OCC(C)OC(=O)CCCCCCCC (stereo not given) | inactive | 
CC(O)C(C)O (stereo not given) | inactive | 
Sc1nc(S)nc(S)n1 | inactive | 
Cc1ccc2ccccc2c1[N+](=O)[O-] | inactive | 
O=C1C=CCCC1 | inactive | 
CCCCOc1ccc(N)cc1 | inactive | 
O=C(c1ccc(Cl)cc1)c1ccc(Cl)cc1 | inactive | 
CCC(CC)C(=O)O | inactive | 
OCCc1ccncc1 | inactive | 
Nc1ccccc1Nc1ccccc1 | inactive | 
Cc1c(Cl)cccc1[N+](=O)[O-] | inactive | 
CC1=C(C)C(=O)C(C(CCCCCC(=O)O)c2ccccc2)=C(C)C1=O (stereo not given) | inactive | 
CO[C@@H]1COCC[C@@H]1N[C@@H]1CC[C@@](C(=O)N2CCc3ncc(C(F)(F)F)cc3C2)(C(C)C)C1 | inactive | 
CCCCCCOC(=O)c1ccccc1 | inactive | 
CCOc1ccc(NC(C)=O)cc1N | inactive | 
CCN(CC)CC(=O)OCC(=O)[C@@]1(O)CC[C@H]2[C@@H]3CCC4=CC(=O)CC[C@]4(C)[C@H]3[C@@H](O)C[C@@]21C | inactive | 

SMILES | Potency | activation
S=c1[nH][nH]c(=S)s1 | inactive | 
COC=O |  | 8.91% [at 8.39 µM] (inactive)
CCCC1CCCC(=O)O1 (stereo not given) | inactive | 
CCCCCCCCCCCCN1CCOCC1 | inactive | 
Cc1ccc(Cl)c(OCC(O)CNC(C)(C)C)c1 (stereo not given) | inactive | 
CC(Cc1ccccc1)(NC(=O)CN)c1ccccc1 (stereo not given) | inactive | 
Clc1cccc(C(c2ccc3nc[nH]c3c2)n2ccnc2)c1 (stereo not given) | inactive | 
C=C(C)C(=O)OCCCCCCCCCCOC(=O)C(=C)C | inactive | 
CCC1=C(C)CN(C(=O)NCCc2ccc(S(=O)(=O)NC(=O)NC3CCC(C)CC3)cc2)C1=O (stereo not given) | inactive | 
CC(=O)c1ccc(Cl)c(Cl)c1Cl | inactive | 
COC(=O)/C=C/C(C)=C\C=C\C(C)=C\C=C\C=C(C)\C=C\C=C(C)\C=C\C(=O)O | inactive | 
CC(C)(C)c1cc(C=O)cc(C(C)(C)C)c1O | inactive | 
CC(C)(O)C(=O)O | inactive | 
O=Cc1ccc(Cl)c([N+](=O)[O-])c1 | inactive | 
O=C(O)c1ccncc1 | inactive | 
CC1(C)CC(=O)CC(C)(C)N1 | inactive | 
CC(C)=CCC[C@H](C)CCO | inactive | 
CCCC1CCOC(C)S1 (stereo not given) | inactive | 
CCCCCC1CCC(=O)O1 (stereo not given) | inactive | 
COc1cccc([C@H](O)C2CCN(CCc3ccc(F)cc3)CC2)c1OC | inactive | 
